Results filed as inconclusive are left out. Entries that show only a call come without a potency. The source made the active and inactive calls. Calls follow the shape of the dose curve; as a rule, active = well fitted activation curve with a large enough effect; inconclusive = small, poorly fitted or top-dose-only effect; inactive = flat fitted curve, though single readings scatter.
Experiment: qHTS for Inhibitors of Cell Surface uPA Generation: Confirmatory Assay for Cherry-picked Compounds
Settings: cell surface uPA activity generation, qHTS confirmation; series mostly up to 115 µM
Method in brief: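 RAW 264.7 cells at 4000/well, incubated overnight, then treated with compounds. After 24 h at 37 C, viability was read by ATPlite luminescence. An increase in signal indicates blocked uPA-dependent LF entry.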
For `COc1ccccc1CN1CC(C(=O)NCc2cccc(C)n2)CCC1=O` (stereo not drawn), the Potency was “inactive”.
For `CC(Sc1nnc2ccccn12)C(=O)NCc1ccc2c(c1)OCO2` (stereo not drawn), the Potency was “inactive”.
With `COc1cccc(NC(=O)CN(C)C(=O)c2csc3c2CCCC3)c1` the Potency was “inactive”.
For `Fc1ccc(CNc2ccccn2)cc1`, the Potency was “inactive”.
For `CC(=O)c1ccc(N2CCN(C(=S)NCc3ccco3)CC2)cc1`, the Potency was “inactive”.
With `O=C(c1ccccn1)C1CCCN(Cc2cn[nH]c2-c2cc3ccccc3o2)C1` (stereo not drawn) the Potency was “inactive”.
With `CN(CC(=O)N(C)CC(=O)Nc1c(Cl)cccc1Cl)Cc1ccccc1F` the Potency was “inactive”.
With `Cc1ccc(N2C(=O)c3ccccc3C2(O)c2ccccc2)cc1` (stereo not drawn) the Potency was “inactive”.
With `CCN(CC)c1c([N+](=O)[O-])c(=O)sc2ccccc12` the Potency was “inactive”.
In the case of `Fc1cccc(Cl)c1CSc1ccc(-c2cccnc2)nn1`, the Potency is reported as “inactive”.
In the case of `COCCN(C(=O)c1ccc(OC2CCN(S(=O)(=O)N(C)C)CC2)cc1)C(C)C`, the Potency is reported as “inactive”.
For `Cc1ccccc1-c1nnc(SCC(=O)NCC2CCCO2)o1` (stereo not drawn), the Potency was “inactive”.
With `Cc1nc(N2CCN(c3ccc(Cl)cc3)CC2)[nH]c(=O)c1C` the Potency was “inactive”.
In the case of `O=C(COc1cccc2ccccc12)NNC(=O)c1cnccn1`, the Potency is reported as “inactive”.
In the case of `C/C=C/C(=O)Nc1cccc(C2=NOC3(C2)C[C@@H](C(N)=O)N(C(=O)c2cc([N+](=O)[O-])cc([N+](=O)[O-])c2C)C3)c1` (stereo partly drawn), the Potency is reported as “inactive”.
With `CSc1nc(N)nc2c1ncn2CC(=O)NCC1CCCO1` (stereo not drawn) the Potency was “inactive”.
In the case of `CCOC(=O)c1cc(-c2ccccc2C)n(CC2CC(c3ccc(OC)cc3)=NO2)n1` (stereo not drawn), the Potency is reported as “inactive”.
In the case of `COc1ccc(NS(=O)(=O)c2cc3c(cc2C)NC(=O)CO3)c(OC)c1`, the Potency is reported as “inactive”.
For `O=C(c1cc2cc([N+](=O)[O-])ccc2s1)N1CCOCC1`, the Potency was “inactive”.
With `CN(C)c1cccc(C(=O)N(C)C2CCCN(Cc3ccccc3F)C2)c1` (stereo not drawn) the Potency was 20.7 µM (active).
With `COc1cc(NC(=S)NCCc2ccc(S(N)(=O)=O)cc2)c(OC)cc1Cl` the Potency was “inactive”.
For `CC(=O)Oc1ccc(OC(C)=O)c(SCCCCCCl)c1`, the Potency was “inactive”.
With `CC(C)CN(C(=O)CN1CCC(C)CC1)c1c(N)n(CC(C)C)c(=O)[nH]c1=O` the Potency was “inactive”.
In the case of `Cc1cc(COc2ccccc2)oc1C(=O)O`, the Potency is reported as “inactive”.
For `C=CCOC(=O)C1=C[C@@H](c2coc3ccccc3c2=O)C[C@@H](OCc2ccc(CO)cc2)O1`, the Potency was “inactive”.
With `O=C(O)COc1ccccc1/C=N/NC(=O)CNC(=O)c1ccco1` the Potency was “inactive”.
For `O=C(NCCc1cn2ccsc2n1)c1cccs1`, the Potency was “inactive”.
For `O=C1C[C@@H]2CCN3C(=O)CCC[C@@H]([C@H]23)[C@H]1Cc1ccccc1`, the Potency was “inactive”.
With `Cc1cccc(-c2nc(CS(=O)CC(=O)NCc3cccs3)c(C)o2)c1` (stereo not drawn) the Potency was “inactive”.
For `Cc1ccc2c(c1)N(CC(=O)NCCCc1ccccc1)C(=O)c1cccnc1O2`, the Potency was “inactive”.
With `Brc1ccsc1/C=N/Nc1ccccc1` the Potency was “inactive”.
With `C[C@H]([C@H](O)c1ccccc1)N(C)C(=O)CN` the Potency was “inactive”.
For `COc1ccc([C@H]2[C@H](C(=O)OC(C)(C)C)N3N=Cc4ccccc4C3C23C(=O)c2ccccc2C3=O)cc1OC` (stereo partly drawn), the Potency was “inactive”.
With `Cc1cc(/C=N/NC(=O)c2ccccc2F)c(C)n1-c1ccccc1` the Potency was “inactive”.
In the case of `Cc1cccc(CCNC(=O)Cc2ccc(NC3=NC4CS(=O)(=O)CC4S3)cc2)c1` (stereo not drawn), the Potency is reported as “inactive”.
For `NC(=O)CC(NC(=O)Cc1cccc2ccccc12)c1ccc(N2CCN(c3ccccc3)CC2)c([N+](=O)[O-])c1` (stereo not drawn), the Potency was “inactive”.
In the case of `c1ccc(C2[C@H]3CN(Cc4cccnc4)[C@H](c4ccccc4)C34CC2(c2ccccc2)C4)cc1` (stereo partly drawn), the Potency is reported as “inactive”.
With `CN1CC[C@]23c4ccccc4N[C@H]1[C@]21CCN(C)[C@H]3Nc2ccccc21` the Potency was “inactive”.

From PubChem BioAssay AID720519 (National Center for Advancing Translational Sciences (NCATS), 2013)
Potency is read from the fitted curve at half-maximal effect.
